Shown are actives, neighbours in structure and some others; about 3.1% of the full set was active somewhere.
KAT2A inh: qHTS Assay for Inhibitors of GCN5L2; GCN5L2 HAT assay, ThioGlo1 CoA-SH fluorescence; Potency, µM (top dose mostly 58.9 µM), most hits filed as inhibitors; AID 504327, 2011; actives 0.21% (n = 390,000)
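Free CoA generated was detected with ThioGlo1 (50uM) fluorescence at Ex340nm/Em540nm, read immediately and after 20 min at room temperature. Enzyme, 20 nM in HEPES pH 7.5 buffer, saw compounds 15 min before adding 75uM H3(1-25) peptide and 70uM acetyl-CoA.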
VDR inh: Inhibitors of the vitamin D receptor (VDR): qHTS. Vitamin D3 receptor (Homo sapiens), P11473. VDR-SRC2-3 peptide fluorescence polarization, 2 h. Potency, µM, most hits filed as inhibitors. actives 0.93% (n = 400,000). AID 504847, 2011
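Fluorescence polarization assay of small-molecule disruption of VDR binding to coregulator peptide SRC2-3. Compounds and controls pin-transferred, then read after 2 h incubation at ambient room temperature.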
PLK1 PBD block: qHTS for Inhibitors of PLK1-PDB (polo-like kinase 1 - polo-box domain): Primary Screen | AID 720504, 2013 | Potency, µM, usual class: inhibitors | actives 2.8% (n = 360,000) | Plk1 PBD binding of FITC phosphopeptide, fluorescence polarization; further: series mostly up to about 57 µM; nearly all actives have a fitted effect of over 65% in size
PI4K2A inh: qHTS for small molecular inhibitors of PI4K2A; purified PI4K2A, ADP-Glo luminescence, 1 h; stronger effect = lower value; activity change, negative = inhibition, % at 76.9 µM; actives 0.13% (n = 420,000); Phosphatidylinositol 4-kinase type 2-alpha (Homo sapiens), Q9BTU6; in the data active means activity change below about -50%; inconclusive means mostly about -30% to -49%
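In this quantitative HTS, ADP production by PI4K2A was quantified luminescently after 1 h at ambient temperature; 100 microM adenosine served as plate-quality control.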
GLS inh: qHTS for Inhibitors of Glutaminase (GLS); actives 0.21% (n = 410,000); Potency, µM (top dose mostly 45.5 µM), actives largely listed as inhibitors; Glutaminase kidney isoform, mitochondrial (Homo sapiens), O94925; GLS enzymatic activity, qHTS titration
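Read-out is an Amplex red fluorescence increase coupled through glutamate oxidase and HRP, measured before and after 30 min room-temperature incubation. hKGA is in 45 mM KH2PO4 (pH 8.2) with 0.02% Tween-20; glutamine added as 1mM solution.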
Of the large screens only hits and unclear results are named; the others gave an inactive call. Unless noted, the call rests on the fitted dose curve; in most records, active means well fitted curve in the direction sought with a large enough effect; inconclusive means small, poorly fitted or top-dose-only effect, or another doubt; inactive means no such curve, though single readings can be large; an effect the other way counts as inactive or inconclusive.

CCN(C[C@H]1[C@@H](c2ccc(C3=CCCC3)cc2)[C@H](CO)N1c1nc(C)c(C)s1)S(=O)(=O)c1ccccc1[N+](=O)[O-]	none (no result: KAT2A inh, VDR inh, PLK1 PBD block, GLS inh)
C/C(=C(/CCO)SS/C(CCO)=C(\C)N(C=O)Cc1cnc(C)nc1N)N(C=O)Cc1cnc(C)nc1N	VDR inh 31.6µM (no result: PLK1 PBD block, PI4K2A inh)
CCOC(=O)C1=C(CN(CC)Cc2ccccc2)NC(=O)NC1c1ccc(OC(C)C)cc1 (stereo unspecified)	none (no result: PLK1 PBD block)
C=CCN(CC#Cc1ccccc1)Cc1ccc(OC)cc1	none (no result: KAT2A inh, VDR inh, PLK1 PBD block, GLS inh)
Cc1ccc2[nH]c(=O)c(CN(Cc3cccnc3)Cc3nnnn3CCN3CCOCC3)cc2c1	PLK1 PBD block 4.74µM, GLS inh inconclusive
N#Cc1cccc(-n2cc(COC(=O)NCCc3ccccc3)nn2)c1	none (no result: KAT2A inh, VDR inh, PLK1 PBD block, GLS inh)
COc1cc(C(=O)Sc2ccc(C)cc2)cc(OC)c1OC	none
COc1ccc(C(=O)NNC(=O)C2CCCO2)cc1 (stereo unspecified)	VDR inh inconclusive, PLK1 PBD block 27µM
CN(C)c1ccc(N2C(=O)CC(c3ccccc3)CC2=O)cc1	none
O=C(CN1C(=O)CCSc2ccccc21)Nc1ccc2c(c1)OCO2	none
COC(=O)c1ccccc1NC(=O)C1=CC(c2ccc(C)cc2)=NS(=O)(=O)N1C	none (no result: PLK1 PBD block)
CS(=O)(=O)n1nc(OC(=O)c2cccc3ccccc23)cc1N	none
NC(=O)CSc1nc2scc(-c3ccco3)c2c(=O)n1-c1ccccc1	VDR inh 79.4µM, PI4K2A inh inconclusive
COC(=O)[C@@]1(C(C)C)N=C(c2cc(OC)c(OC)c(OC)c2)[C@]2(O1)C(=O)N(Cc1cn(Cc3ccccc3)nn1)c1ccc(F)cc12	none (no result: KAT2A inh, VDR inh, PLK1 PBD block, GLS inh)
Cc1ccc(S(=O)(=O)c2nc(S(=O)(=O)CCO)sc2N2CCOCC2)cc1	PLK1 PBD block 30µM
S=C(Cc1cccnc1)N1CCOCC1	VDR inh inconclusive, PLK1 PBD block 23.8µM
CC(=O)Nc1ccc2c(c1)CCCC2	none
Cn1ccc2cc(S(=O)(=O)N3CCCN(C(=O)Nc4ccc(Br)cc4)CC3)ccc21	none (no result: PLK1 PBD block)
CC(C)C1C(=O)NC(=S)N1S(=O)(=O)c1ccc(C(C)(C)C)cc1 (stereo unspecified)	PLK1 PBD block 24µM
Cc1ccc(C)c(N2C(=N)S/C(=C\c3ccc(-c4ccccc4C(=O)O)o3)C2=O)c1	PLK1 PBD block inconclusive
CC[C@@]1(O)C(=O)OCc2c1cc1n(c2=O)Cc2cc3c(N)cccc3nc2-1	none
CCOC(=O)C1CCN(C(=O)Cn2nc(CC)n3cccc3c2=O)CC1	VDR inh inconclusive, PLK1 PBD block 27µM
Cc1nn(C)c(C)c1S(=O)(=O)N1CCC(C(=O)NC2CCCc3ccccc32)CC1 (stereo unspecified)	PLK1 PBD block 27µM
N#C/C(=C\c1cccs1)C(=O)c1ccccc1	PLK1 PBD block 6.7µM, GLS inh inconclusive
CN(Cc1ccco1)c1ncnc2ccc(-c3cccc(Cl)c3)cc12	none (no result: VDR inh, PLK1 PBD block, PI4K2A inh, GLS inh)
COc1ccccc1NC(=O)CSc1nc2c(sc3ccccc32)c(=O)n1CCN(C)C	VDR inh 79µM, PLK1 PBD block inconclusive
Cc1ccc(OCC(=O)NCCNC(=O)COc2ccc(C)cc2)cc1	none
COC(=O)CCN(C(C)=O)c1ccc(N)cc1	VDR inh inconclusive, PLK1 PBD block 27µM
COc1ccc(C(=O)CCS(=O)(=O)c2ccc(C)cc2)cc1	KAT2A inh inconclusive, VDR inh inconclusive, PLK1 PBD block 10.6µM
O=C(NCCc1ccccc1)c1ccc2c(=O)[nH]c3c(C(=O)NCC4CCCO4)sc(=S)n3c2c1 (stereo unspecified)	KAT2A inh inconclusive, VDR inh 79µM, PLK1 PBD block 30µM
Cc1cccc(-c2nsc(SCC(=O)Nc3ccc4c(c3)OCO4)n2)c1	none
O=C(Nc1ccccc1)Nc1ccc(C(=O)N2CCCC2)cc1	PI4K2A inh -62
CN(C(=O)[C@@H]1CC=C[C@@H]2CCN(C3CCCCC3)C(=O)[C@@H]21)c1ccccc1	none (no result: KAT2A inh, VDR inh, PLK1 PBD block, GLS inh)
COc1ccccc1OCC(=O)Sc1ccc(C)cc1	VDR inh inconclusive, PLK1 PBD block 3µM
CC1=C(C)NC(=S)SC1	PLK1 PBD block 27µM
COc1ccc(/C=C2/CN(Cc3ccc(OC)cc3OC)C3=NC(c4ccc5ccccc5c4)CC(=O)N32)cc1 (stereo unspecified)	none (no result: KAT2A inh, VDR inh, PLK1 PBD block, GLS inh)
COc1ccc(S(=O)(=O)N(CC(=O)NCCc2ccccc2)c2ccc(Cl)cc2)cc1	none (no result: PLK1 PBD block)
O=C(NC1CCCCN(Cc2ccc(Cl)cc2)C1=O)c1ccccn1 (stereo unspecified)	none (no result: KAT2A inh, VDR inh, PLK1 PBD block, GLS inh)

Screening results from PubChem.
